Measurements: PubChem BioAssay
The source made the active and inactive calls. Rule as the data show it: active = inhibition above about 31%; inactive = the rest.

Test: reversal of MRP1-mediated doxorubicin resistance, pilot screen, H69AR cells, doxorubicin co-treatment (AID 601)
Details: H69AR cells, CellTiter-Glo, 72 h; compound alone cytotoxicity; at 10 µM

| Compound | viability [%] |
| --- | --- |
| CCC(=O)Nc1ccc(NC(=O)c2ccccn2)cn1 | 98.2 |
| Cc1cccc(N2CCN(C(=O)C3CCCN(S(=O)(=O)c4c(C)noc4C)C3)CC2)c1C (stereo not given) | 81.9 |
| CCOC(=O)C1CCCN(CC(=O)NC2CC2)C1 (stereo not given) | 88.2 |
| Cc1ccc(C)c(N(CC(=O)NC2CCCC2)C(=O)CCCC(=O)Nc2ccccn2)c1 | 102 |
| O=C1C2ON(c3ccc(Cl)cc3)C(c3ccco3)C2C(=O)N1c1ccccc1 (stereo not given) | 100 |
| CC1=Nn2c(nnc2-c2ccccc2)SC1 | 95.2 |
| O=C(NCCN1CCOCC1)C1CCC(=O)N1Cc1ccccc1Cl (stereo not given) | 90 |
| C=CCNC(=O)C1CC(=O)N(c2ccc(OCC(=O)Nc3ccc(OC)cc3)cc2)C1 (stereo not given) | 108 |
| Cc1ccccc1-n1c(SCc2c(C)noc2C)nnc1-c1ccncc1 | 87.4 |
| c1cc2c(cc1Nc1nc(-c3ccc4c(c3)OCO4)cs1)OCCO2 | 90.5 |
| CC(=O)OC1CSc2nc3ccccc3n2C1 (stereo not given) | 93.4 |
| CCOC(=O)c1cc(-c2ccccc2)sc1N | 81.3 |
| CC1(C)CC(=O)C2=C(C1)NC(=O)CC2C(=O)NCc1ccc(F)cc1 (stereo not given) | 111 |
| Cc1ccc2nc(-c3ccc4c(c3)OCCO4)cc(C(=O)O)c2c1 | 101 |
| Cn1nc(-c2ccc(N3CCCCC3)c(NC(=O)c3ccco3)c2)c2ccccc2c1=O | 32.3 |
| Cc1[nH]nc2c1C(=O)CCC2 | 101 |
| COc1cc(C(=O)N(C)c2nnc(-c3cccnc3)s2)cc(OC)c1OC | 82.7 |
| Cc1noc(C)c1CSc1nc2ccccc2s1 | 67.8 |
| O=S1(=O)CCC(N=Cc2cc(Br)ccc2O)C1 (stereo not given) | 78.1 |
| CC(C)(C)C1=Nn2c(nnc2-c2n[nH]c3c2CCC3)SC1 | 85.9 |

Test: 384-well plate pilot, post-Golgi transport modulator project, inhibition of yeast transport mutant growth (AID 636)
Details: absorbance 615 nm, about 18 h, stronger effect = higher value

| Compound | inhibition |
| --- | --- |
| COC(=O)CCn1nnc(-c2ccc(C)cc2)n1 | -6% (inactive) |
| COC(=O)CCC(=O)CN | -1.3% (inactive) |
| O=C(Nc1ccc(N2CCCC2)cc1)c1cccc(F)c1 | -0.78% (inactive) |
| Cc1nc(-c2coc3cc(OCC(=O)O)ccc3c2=O)cs1 | -5.14% (inactive) |
| CCN1CCc2c(C#N)c(N3CCCCC3)nc(NCc3ccccc3)c2C1 | -4.4% (inactive) |
| Cc1ccc(S(=O)(=O)N2CCCN(S(=O)(=O)C3CCS(=O)(=O)C3)CC2)cc1 (stereo not given) | -7.2% (inactive) |
| COc1nc(NCCc2ccc(OC)c(OC)c2)nc(NC(C)(C)CO)n1 | -3.38% (inactive) |
| O=C(O)c1cc(-c2ccccc2)nc2ccccc12 | 2.99% (inactive) |
| Cc1nc2ccc(C(=O)O)cc2c2c1CC(C)S2 (stereo not given) | -4.93% (inactive) |
| COC(=O)c1ccc(COC(=O)c2c(C)nn(Cc3ccccc3Cl)c2Cl)o1 | -4.38% (inactive) |
| CSc1nnc(-c2cnccn2)n1Cc1ccccc1 | -2.88% (inactive) |
| COCCNC(=O)C(c1ccc(C)o1)N(Cc1cccs1)C(=O)c1snc(C(N)=O)c1N (stereo not given) | 4% (inactive) |
| COc1ccc(CCNC(=O)CSCc2n[nH]c(=O)[nH]2)cc1OC | -10.7% (inactive) |
| CCCOc1cccc(C(=O)Nc2cc(NC(=O)c3ccco3)ccc2OC)c1 | -3.78% (inactive) |
| Cc1cc(S(=O)(=O)N2CCN(c3ccccc3C)CC2)ccc1F | -0.78% (inactive) |
| O=S(=O)(c1ccc(Br)s1)N1CCN(c2ccccc2)CC1 | -3.78% (inactive) |
| O=C(CSCc1ccc(F)cc1)NC1CCCC1 | -3.9% (inactive) |
| Cc1cc(NCC2CCCO2)n2c(nc3ccccc32)c1C#N (stereo not given) | -6.44% (inactive) |
| Cc1nc(NC2=NCN(CCCN3CCOCC3)CN2)nc2c(C)cccc12 | -4.34% (inactive) |
| Cc1nnc(NC(=O)CCC(=O)N2CCC(C)CC2)s1 | -3.01% (inactive) |

| Compound | inhibition |
| --- | --- |
| CCC(=O)Nc1ccc(NC(=O)c2ccccn2)cn1 | -5.47% (inactive) |
| Cc1cccc(N2CCN(C(=O)C3CCCN(S(=O)(=O)c4c(C)noc4C)C3)CC2)c1C (stereo not given) | -3.21% (inactive) |
| CCOC(=O)C1CCCN(CC(=O)NC2CC2)C1 (stereo not given) | -7.16% (inactive) |
| Cc1ccc(C)c(N(CC(=O)NC2CCCC2)C(=O)CCCC(=O)Nc2ccccn2)c1 | -1.82% (inactive) |
| O=C1C2ON(c3ccc(Cl)cc3)C(c3ccco3)C2C(=O)N1c1ccccc1 (stereo not given) | -2.6% (inactive) |
| CC1=Nn2c(nnc2-c2ccccc2)SC1 | -0.93% (inactive) |
| O=C(NCCN1CCOCC1)C1CCC(=O)N1Cc1ccccc1Cl (stereo not given) | -1.43% (inactive) |
| C=CCNC(=O)C1CC(=O)N(c2ccc(OCC(=O)Nc3ccc(OC)cc3)cc2)C1 (stereo not given) | -0.81% (inactive) |
| Cc1ccccc1-n1c(SCc2c(C)noc2C)nnc1-c1ccncc1 | -3.78% (inactive) |
| c1cc2c(cc1Nc1nc(-c3ccc4c(c3)OCO4)cs1)OCCO2 | -4.19% (inactive) |
| CC(=O)OC1CSc2nc3ccccc3n2C1 (stereo not given) | -8.11% (inactive) |
| CCOC(=O)c1cc(-c2ccccc2)sc1N | -6% (inactive) |
| CC1(C)CC(=O)C2=C(C1)NC(=O)CC2C(=O)NCc1ccc(F)cc1 (stereo not given) | -4.05% (inactive) |
| Cc1ccc2nc(-c3ccc4c(c3)OCCO4)cc(C(=O)O)c2c1 | -4.73% (inactive) |
| Cn1nc(-c2ccc(N3CCCCC3)c(NC(=O)c3ccco3)c2)c2ccccc2c1=O | 1.6% (inactive) |
| Cc1[nH]nc2c1C(=O)CCC2 | 0.68% (inactive) |
| COc1cc(C(=O)N(C)c2nnc(-c3cccnc3)s2)cc(OC)c1OC | -2.05% (inactive) |
| Cc1noc(C)c1CSc1nc2ccccc2s1 | -1.43% (inactive) |
| O=S1(=O)CCC(N=Cc2cc(Br)ccc2O)C1 (stereo not given) | -5.62% (inactive) |
| CC(C)(C)C1=Nn2c(nnc2-c2n[nH]c3c2CCC3)SC1 | -7.26% (inactive) |
